Assay outcomes: PubChem, National Center for Advancing Translational Sciences (NCATS)
Many of the other results were omitted from the sample, so hits are more common in it than they were.
ALOX12 inh: inhibitors of human 12S-lipoxygenase ALOX12; P18054; purified 12hLO, xylenol orange hydroperoxide absorbance; Potency, µM (series often up to 108 µM), most hits filed as inhibitors; 580,000 tested, 1.1% active
Target sequence (P18054 whole entry, looked up): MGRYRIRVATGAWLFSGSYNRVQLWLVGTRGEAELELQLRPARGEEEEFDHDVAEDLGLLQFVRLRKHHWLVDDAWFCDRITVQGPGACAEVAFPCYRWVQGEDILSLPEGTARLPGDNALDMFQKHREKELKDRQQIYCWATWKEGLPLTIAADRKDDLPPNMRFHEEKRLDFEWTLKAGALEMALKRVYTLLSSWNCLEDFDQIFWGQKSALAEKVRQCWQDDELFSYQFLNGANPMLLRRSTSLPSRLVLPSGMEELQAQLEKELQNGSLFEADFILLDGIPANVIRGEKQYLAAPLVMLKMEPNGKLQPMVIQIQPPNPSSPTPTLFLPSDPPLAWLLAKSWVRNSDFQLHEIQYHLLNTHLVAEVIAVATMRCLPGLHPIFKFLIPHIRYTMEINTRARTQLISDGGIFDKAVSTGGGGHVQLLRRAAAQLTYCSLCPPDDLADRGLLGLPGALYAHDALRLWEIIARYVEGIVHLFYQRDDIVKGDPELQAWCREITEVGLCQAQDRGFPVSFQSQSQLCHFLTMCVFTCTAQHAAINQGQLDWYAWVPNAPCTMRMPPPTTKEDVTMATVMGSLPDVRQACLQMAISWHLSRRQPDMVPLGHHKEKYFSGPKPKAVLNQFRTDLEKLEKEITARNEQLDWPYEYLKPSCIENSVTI
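Purified human 12hLO (150 nM final) in 25 mM Hepes, 0.01% Triton X-100, pH 7.0 was preincubated 15 min at room temperature with compound. Then 40 uM arachidonic acid was added, 30 min. Hydroperoxide was read by Fe-XO absorbance ratio 573/405 nm.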
HT1080-NT tox: kills 2HG-producing HT-1080-NT fibrosarcoma cells. HT-1080-NT fibrosarcoma viability, CellTiter-Glo ATP luminescence, 48 h. Potency, µM (highest dose often 46.1 µM), actives largely listed as cytotoxic. 360,000 tested, 1.6% active;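 further: NT is the 2HG producing partner of a matched IDH1 knockdown line; nearly all actives have a fitted effect of over 55% in size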
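HT-1080-NT fibrosarcoma cells (2HG-overproducing), 750 cells/well in RPMI with 5% FBS, dosed after 2 h and incubated 48 h at 37C. CellTiter-Glo luminescence normalized to DMSO and no-cell wells; concentration-response curves fitted and classed.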
IL-1B inflam inh: inflammasome signaling inhibition, IL-1 beta readout | THP-1 LPS/ATP IL-1B secretion, AlphaLISA, 16 h; hits give low values | activity change, % at 57.5 µM | 360,000 tested, 4.7% active; in the data active means activity change below about -50%; inconclusive means mostly about -30% to -49%
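THP-1 cells pretreated 1 hr with compounds (up to 57.5 uM final), then stimulated with LPS (250 ng/mL final) plus ATP (1.25 mM final); secreted IL-1B measured by AlphaLISA after 16 hr, decreased signal indicating inhibition.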
HT1080 IDH1KD tx: kills HT-1080 cells with IDH1 knockdown; HT-1080 IDH1 knockdown viability, ATP luminescence, 48 h; Potency, µM (highest dose often 46.1 µM), hits mostly cytotoxic; 360,000 tested, 2% active; AID 686971
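Cytotoxicity counter-line: IDH1KD HT-1080, 48 h, CellTiter-Glo. Curves classed by r2, magnitude and activity.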
TDP1 cell noCPT: qHTS for Inhibitors of human tyrosyl-DNA phosphodiesterase 1 (TDP1): qHTS in cells in absence of CPT; DT40 Tdp1-/- hTDP1 cells, no CPT, ATP luminescence, 48 h; 420,000 tested, 15% active; Potency, µM (doses to about 46.2 µM), most hits filed as inhibitors; AID 686978, 2013; further: nearly all actives have a fitted effect of over 55% in size
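A cellular qHTS used chicken DT40 cells lacking endogenous Tdp1 but carrying stably transfected human TDP1. Compounds were applied without camptothecin, and cell growth kinetics were judged by ATP-dependent luminescence after ≥48 hr.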
DT40 TDP1 CPT: DT40-hTDP1 cell growth loss with CPT. AID 686979. 420,000 tested, 12% active. Potency, µM (highest dose often 46.2 µM), hits mostly inhibitors. chicken DT40 Tdp1-/-;hTDP1 cells + 20 nM CPT, ATP luminescence, 48 h; further: nearly all actives have a fitted effect of over 55% in size
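Cell growth measured by CellTiter-Glo luminescence after a minimum 48 h, 37 C compound exposure with 20 nM CPT in Tdp1-knockout DT40 cells stably expressing hTDP1, seeded 400/well; qHTS titration format.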
Numbers stand for hits; 0 = inactive; ? = inconclusive; - = no result shown; ! = repeats disagree; [ ] = another dose, or the depositor's remark. Unless noted, the call rests on the fitted dose curve; in most records, active means well fitted curve in the direction sought with a large enough effect; inconclusive means small, poorly fitted or top-dose-only effect, or another doubt; inactive means no such curve, though single readings can be large; an effect the other way counts as inactive or inconclusive.

SMILES | ALOX12 inh | HT1080-NT tox | IL-1B inflam inh | HT1080 IDH1KD tx | TDP1 cell noCPT | DT40 TDP1 CPT
C/C(=N\NC(=O)Cc1ccccc1Cl)c1cccnc1 | 0 | 0 | 0 | 0 | 0 | 0
CN1C[C@@H](NS(=O)(=O)c2ccc(C#N)cc2)C[C@H]1c1nc(-c2cccnc2)no1 | 0 | - | - | - | - | -
COc1ccc(C(=O)NCc2nnc3c(-c4nc(C)no4)cccn23)cc1 | 0 | - | - | - | - | -
CC(C)C(=O)Nc1cccc(NC(=S)NC(=O)c2ccccc2Cl)c1 | 0 | 0 | 0 | 0 | 18µM | ?
COc1ccc(C(=O)N2c3ccccc3NC3=C(C(=O)CCC3)C2c2ccccc2OC)cc1 (stereo not given) | 0 | - | - | - | - | -
CCc1nc2c(OCc3ccc(OC(F)F)cc3)cccn2c1N(C)C(=O)c1ccco1 | ? | 0 | 0 | 0 | ? | ?
COc1ccc(C(C)=O)cc1CO/N=C/c1ccc(Cl)cc1Cl | 0 | - | - | - | - | -
CC(C)(C)OC(=O)N1CC(NCc2ccc(-c3ccc(OC(F)(F)F)cc3)cc2)C1 | 0[6.33 µM] | - | - | - | - | -
CCc1ccc(NC(=O)c2cc(-c3ccc[nH]3)n[nH]2)cc1 | 28.2µM | - | - | - | - | -
CC/C=C\CCOC(=O)CC | 0 | - | - | - | - | -
Cc1ccc(CN(C)C(=O)CN2CCN(c3ccc([N+](=O)[O-])c4cnccc34)CC2)c(C)c1 | 0 | - | - | - | - | -
Cc1cc(C)n(-c2ncc(C#N)cn2)n1 | ? | 0 | 0 | 0 | 0 | 0
CC(CN1CCOCC1)OC(=O)c1ccccc1Br (stereo not given) | ? | 0 | 0 | 0 | 0 | 0
CC(=O)c1ccc(-c2cc([C@H]3[C@H]4C=CC[C@@H](C)[C@@H]4C(=O)N3Cc3ccccc3)ccc2F)cc1 | 0 | ? | 0 | ? | 13µM | 15µM
COc1cccc(C(=O)C(=O)NC(C)(C)C)c1 | 0 | - | - | - | - | -
O=C(c1ccc2c(c1)N(Cc1cccc(Cl)c1)C(=O)c1ccccc1S2=O)N1CCN(c2cccc(C(F)(F)F)c2)CC1 (stereo not given) | 0 | - | - | - | 10µM | 16µM
Oc1ccccc1C1OCC2(CO1)COC(c1ccccc1O)OC2 (stereo not given) | 0 | 0 | 0 | 0 | 0 | ?
O=C(c1ccc(N2C(=O)c3ccccc3C2=O)cc1)N1CCN(S(=O)(=O)c2ccccc2F)CC1 | 0 | 0 | 0 | 0 | 0 | 0
Cc1cc(=O)n(-c2ccccc2)n1C | ? | 0 | -66.1 | 0 | 0 | 0
Cn1c(NC(=O)C(C)(C)Oc2ccc(Cl)cc2)cc(=O)n(C)c1=O | ? | 0 | 0 | 0 | ? | 16.4µM
Cc1ccccc1OCC(=O)NNC(=S)NC(=O)c1ccco1 | 0 | ? | 0 | 8.91µM | 10µM | 22.4µM
O=C1CC(/C=C/c2ccccn2)=Nc2ccccc2N1 | 0 | 0 | -75 | 0 | 15µM | ?
O=C(Nc1ccc(-c2nnc3n2CCCC3)cc1)c1cnccn1 | 0 | - | - | - | - | -
COc1cccc(/C=N/NC(=O)CNC(=O)c2cccs2)c1O | 0 | ? | 0 | ? | 9.2µM | 5.8µM
O=C(CC1(O)C(=O)N(Cc2cccc3ccccc23)c2ccccc21)c1cccnc1 (stereo not given) | ? | ? | 0 | 10µM | 0.82µM | 0.92µM
SMILES | ALOX12 inh | HT1080-NT tox | IL-1B inflam inh | HT1080 IDH1KD tx | TDP1 cell noCPT | DT40 TDP1 CPT
Cc1ccc(CN2CCC(N3CC(OCC4CC4)C34CCOCC4)CC2)cc1C (stereo not given) | 0 | - | - | - | - | -
CN(C)CCNc1ncnc2c1ncn2[C@H]1CN(Cc2ccco2)C[C@@H](CO)O1 | - | 0 | 0 | 0 | 0 | 0
CC(C)C[C@H]1CN(CCCC[C@H]2CNC(=O)C(=O)N2CCC2CCCCC2)C(=O)C(=O)N1CC1CCCCC1 | ? | 0 | 0 | 0 | 18µM | 16µM
Cc1ccc(NC(=O)c2oc3ccccc3c2NC(=O)Cc2ccccc2)cc1 | 0 | - | - | - | ? | 16µM
COc1ccc(S(=O)(=O)Nc2cc3c4c(c2)CC(=O)N4CCC3)cc1OC | ? | 0 | 0 | 0 | ? | 0
COC(=O)CC(=O)CSc1nc(C)cc(C)c1C#N | 0 | 0 | 0 | 0 | ? | 29.1µM
CN(C)C(=O)c1ccc(-c2nc(NC3CCNCC3)c3ccccc3n2)cc1 | ? | - | - | - | 0 | 0
Cc1cc(C)cc(NC(=O)c2ccc(S(=O)(=O)C(F)F)cc2)c1 | 0 | 0 | -87 | 0 | ? | 0
Cc1ccc2cc3cc(C(=O)N4CC(C)CC(C)C4)oc3nc2c1 (stereo not given) | 0 | 0 | -52.5 | 0 | 23.1µM | ?
C=CCOc1cccc(-c2nc(C(=O)NCC)cs2)c1 | 0 | - | - | - | - | -
CCOc1ccc(S(=O)(=O)N(C)c2ccc(OCC(=O)NCCc3ccc(OC)cc3)cc2)cc1 | 0 | 0 | 0 | 0 | 23.1µM | 20.6µM
CC(C)(C)NC(=O)C(c1ccc(-c2ccccc2)cc1)N(C[C@H]1CC[C@@H]([C@@H]2CC[C@H](CO)O2)O1)C(=O)c1cccc(Cl)c1 (stereo not given in full) | 0 | 0 | -65.4 | 0 | ? | ?
COc1ccc(S(=O)(=O)N2CCC(c3nc4ccccc4[nH]3)CC2)cc1 | 0 | 0 | 0 | 0 | 10µM | ?
O=C(NCCn1cccc1-c1nc(-c2ccccc2)no1)c1ccc(F)c(Cl)c1 | 0 | - | - | - | - | -
Cc1ccc(C(C[N+](=O)[O-])Sc2ccc(N)cc2)cc1 (stereo not given) | 0 | ? | - | 16µM | 6.5µM | 4.1µM
COc1cc(OC)c(C(=O)O/N=C(\N)c2cccc(C)c2)cc1OC | 0 | ? | 0 | ? | ? | 20.6µM
O=C(NC(c1ccccc1)c1ccsc1)C1CCN(Cc2ccc(Oc3ccccc3)cc2)CC1 (stereo not given) | ? | 18µM | ? | 15µM | 18µM | ?
CCOC(=O)c1c(CNc2ccncc2)n(C)c2cc(Br)c(O)cc12 | 0 | 0 | 0 | 0 | ? | ?
COC(=O)c1c(NC(=O)COc2ncnc3ccccc23)sc(C)c1C | 0 | 0 | 0 | 0 | 26µM | ?
O=C(NCc1ccccc1Cl)c1ccc(-c2ccccc2)cc1 | 0 | 0 | 0 | 0 | ? | 0
COC(=O)c1ccccc1NC(=O)c1nc(-c2ccc(C)cc2)n2c1CCCCC2 | 0 | - | - | - | - | -
Cc1ccc(CNc2ncnc3onc(-c4cc(F)cc(F)c4)c23)cc1 | 0 | - | - | - | - | -
Cc1ccc(Cl)c(OCc2n[nH]c(=S)n2C)c1 | 32µM | - | - | - | - | -
CCCCCOc1ccccc1CN1C(=O)C(=O)c2cc(C)ccc21 | 0 | - | - | - | 5.2µM | 13µM
CCc1nc2c(OCc3ccc(C#N)cc3)cccn2c1N(C)C(=O)c1ccc(C)cc1 | ? | 0 | 0 | 0 | 18µM | 18µM
O=C(Nc1nc(-c2ccncc2)cs1)C1c2ccccc2Oc2ccccc21 | 0 | 0 | 0 | 0 | 13µM | 20.6µM
COc1cc(OC)nc(C(NC(=O)C2CCN(Cc3c[nH]c4ccccc34)CC2)c2ccc(Cl)cc2)n1 (stereo not given) | ? | 5.8µM | -61 | 0 | 18µM | ?
CC(=O)NCCNc1nc(-c2cccc(NS(C)(=O)=O)c2)nc2ccccc12 | 2.24µM | - | - | - | 0 | ?
